Test results published in the supplement of paper PMC6555819.

What was measured:
Experiment in all cases: PBM binding z-score (relative to random genomic background probes); higher = stronger binding; sequences stand for … in GC…GCGATTGACAGCGTAGAATGAAGG
[1] = test system: FXR:RXRa (NR concentration 270 nM, RXRa partner concentration 90 nM)
Procedure, shortened: (§1)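 Antibodies against each partner of ligand-free nuclear receptor dimers (one per run) detected binding on custom Agilent 4×180K protein-binding microarrays after 1 h incubation. The double-stranded probes had 34-nt variable regions carrying direct-repeat seeds, single-nucleotide variants, half-site ablations and random human genomic background sequences. Binding z-scores, from regression-normalized fluorescence, use the random background probes as reference.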

[2] = test system: LXRa:RXRa (NR concentration 270 nM, RXRa partner concentration 90 nM)
Procedure, shortened: as §1

[3] = test system: LXRa homodimer (NR concentration 270 nM)
Procedure, shortened: as §1

[4] = test system: LXRb:RXRa (NR concentration 270 nM, RXRa partner concentration 90 nM)
Procedure, shortened: as §1

[5] = test system: LXRb homodimer (NR concentration 270 nM)
Procedure, shortened: as §1

[6] = test system: PPARa:RXRa (NR concentration 270 nM, RXRa partner concentration 90 nM)
Procedure, shortened: as §1

[7] = test system: PPARg:RXRa (NR concentration 180 nM, RXRa partner concentration 90 nM)
Procedure, shortened: as §1

[8] = test system: PPARg:RXRa 270nM:90nM, anti-RXR (NR concentration 270 nM, RXRa partner concentration 90 nM)
Procedure, shortened: as §1

[9] = test system: PPARg:RXRa 30nM:10nM, anti-RXR (NR concentration 30 nM, RXRa partner concentration 10 nM)
Procedure, shortened: as §1

[10] = test system: PPARg:RXRa 90nM:30nM, anti-RXR (NR concentration 90 nM, RXRa partner concentration 30 nM)
Procedure, shortened: as §1

Sequence | PBM binding z-score [1] | PBM binding z-score [2] | PBM binding z-score [3] | PBM binding z-score [4] | PBM binding z-score [5] | PBM binding z-score [6] | PBM binding z-score [7] | PBM binding z-score [8] | PBM binding z-score [9] | PBM binding z-score [10]
CCTCGGAGGACAGAAGGTCGGAGCTGTCCGCTTT | -0.221 | -0.259 | -0.611 | -0.529 | -0.931 | -0.47 | -0.973 | -0.664 | -1.51 | -1.26
CCTACTGGGCCATTCAGAGGTCATTGGTCATATG | 2.52 | 4.22 | 7.04 | 3.5 | 0.551 | 3.65 | 2.66 | 3.38 | 1.1 | 2.4
TCGAGTAGGATAGTCGGGGCATTCAGCCAACATA | -0.379 | -0.526 | -0.613 | -0.239 | -0.624 | -0.194 | -0.199 | 0.184 | 0.98 | 0.413
CGTCCGAGGTCAGCAGGTCAGTGAAAGCGACGTG | 6.67 | 4.61 | 0.517 | 3.78 | 0.00416 | 5.44 | 5.32 | 5.3 | 1.73 | 4.16
CAAACTAGGTCAAGTGGTCAAAGTCCGCTTCCCG | 4.81 | 3.79 | 1.15 | 2.42 | 0.597 | 5.45 | 8.38 | 7.13 | 5.18 | 6.97
ATACCAAGGTGATCGTGAGATCGTTGATACTAAC | 0.2 | 0.163 | 0.16 | 0.121 | -0.2 | 0.129 | 0.447 | 0.161 | -0.226 | -0.234
CCTTACGGGTCAAGATTATAGCACGGGTGGTACG | 4.99 | 3.15 | 0.00162 | 2.76 | 0.37 | 4.61 | 3.55 | 3.6 | 1.65 | 2.56
ACTAGTTGGTCGGCTGAGGTCACACACAATTCGG | 3.37 | 2.69 | 1.73 | 2.93 | 0.679 | 3.59 | 1.43 | 2.08 | 0.45 | 1.51
TCTTGTAGATCAAACAGGTTAAGAAAGCCTGAGT | 0.553 | 0.608 | 0.121 | 0.509 | -0.073 | 1.1 | -0.134 | 1.44 | 2.65 | 2.3
CCTACGGGGCCATTCAGAGGTCATTGATCATATG | 3.56 | 4.88 | 6.49 | 4.17 | 0.225 | 3.62 | 1.16 | 2.21 | 0.193 | 1.32
CAGCCTAAGTCAGGGCCAGTATAGGAGGAACGTT | -0.194 | -0.51 | -0.309 | -0.69 | -1.28 | -0.483 | 0.0918 | -0.709 | -0.0751 | -0.475
CGTCAGAGTTCAAGGTAACGTAACAGAAAGCAGC | 5.49 | 5.11 | 1.85 | 3.2 | 0.38 | 4.54 | 2.92 | 3.58 | 0.864 | 2.39
AGAATGAGGTTATACGTAGATCAGGGACGAAAGT | 2.37 | 1.79 | 0.0917 | 1.55 | -0.0358 | 3.23 | 1.83 | 2 | 0.651 | 1.6
CCTCGGAGGACAATAGGAGGTCAGAGCTGCCAGA | 0.746 | 2.4 | 3.23 | 1.38 | -0.2 | 1.87 | 0.443 | 0.389 | -0.612 | -0.255
TCATATAGGTAATACAGGTGAAACTCGGCATCTA | 1.07 | 1.41 | 0.63 | 1.14 | 0.362 | 2.28 | 1.85 | 2.56 | 3.88 | 3.33
CCAACTAGGTCATCCAGGACAGTGAATACATTGA | 3.96 | 2.83 | 1.3 | 2.48 | 0.7 | 4.41 | 6.66 | 5.59 | 2.96 | 4.83
ATCGAAAGGTCGAGGTGAGTCTAGAGAAAGGGAA | 4.71 | 3.71 | 0.045 | 2.76 | 0.53 | 4.63 | 3.46 | 3.62 | 1.16 | 2.32
TCTCGGAGGGCACGAAAGGTCAGAGCTCGACATC | 4.52 | 6.49 | 2.82 | 4.29 | -0.405 | 4.24 | 2.69 | 3.93 | 2.36 | 3.06
CCGAGTAGCTTATGGGGCATTCAGGCAACGGTGA | -0.494 | -0.536 | -0.883 | -0.715 | -1.2 | -0.234 | -0.0289 | -0.512 | -0.765 | -0.818
CAAACTAGGTCACGTAAGGTCAAAGTCGAATGAC | 6.98 | 8.26 | 7.28 | 7.56 | 2.27 | 6.49 | 10.1 | 8.07 | 6.4 | 8.05
AGAACGAGGGCAGTGAGTTGATAGCACGGGTGGC | -0.476 | -0.6 | -0.882 | -0.705 | -0.698 | 0.144 | 0.647 | -0.0577 | -0.624 | -0.408
AGAACGAGGTTAAGATCAGGGAAACAGAATACAT | 2.1 | 2.05 | 0.0843 | 2.09 | 0.134 | 3.4 | 1.98 | 1.92 | 0.64 | 1.61
TCGAGTAGGTTACCTATGGGGCATTCAGCTTTCT | 0.0442 | 1.74 | -0.775 | 0.927 | -1.31 | 1.24 | 0.475 | 1.01 | 1.17 | 1.17
CCAGATAGGTGAGAAGGTAACTCAGCCTCGATTA | -0.0268 | 0.168 | 0.00136 | 0.105 | -0.314 | 1.14 | 1.1 | 2.3 | 0.791 | 1.76
